Reference: the supplement of paper PMC10981050
Structures can show the parent of a compound that is named as a salt.

system: OCI-AML2; assay: cell viability relative to vehicle control; higher = less cytotoxic; details: 10 µM; SRSF2 genotype: wt/wt
How it was run: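 CRISPR-edited SRSF2 P95 mutant and isogenic wild-type clones of four leukaemia lines were screened against Selleck bioactive, kinase and epigenetic probe libraries, with identity-inconsistent compounds removed. Compounds were acoustically dispensed into 384-well plates at a single 10 µM dose, with 2000 cells in 50 µL medium per well. After 48 h, supernatant was removed and CellTiter-Glo luminescence was read. Viability was expressed as percent of the on-plate DMSO vehicle control, analysed in Genedata Screener.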

| Compound | cell viability |
| --- | --- |
| CC(C)n1nccc1-c1ncccc1COc1cccc(O)c1C=O [Voxelotor(GBT440, GTx011)] | 98.3% |
| Cc1ccc(N(CC2=NCCN2)c2cccc(O)c2)cc1 [Phentolamine Mesylate] | 86.7% |
| O=C(NO)c1cccc(C(=O)NCCc2ccccc2)c1 | 93.3% |
| O=c1ccn(C2OC(CO)C(O)C2O)c(=O)[nH]1 (stereo not drawn) | 95.4% |
| CC1(C)S[C@@H]2[C@H](NC(=O)[C@H](N)c3ccccc3)C(=O)N2[C@H]1C(=O)OCOC(=O)[C@@H]1N2C(=O)C[C@H]2S(=O)(=O)C1(C)C [Sultamicillin] | 116% |
| Cc1cc(OCCCS(C)(=O)=O)cc(C)c1-c1cccc(COc2ccc3c(c2)OC[C@H]3CC(=O)O)c1 | 101% |
| CCCC1O[C@@H]2C[C@H]3[C@@H]4CCC5=CC(=O)C=C[C@]5(C)[C@H]4[C@@H](O)C[C@]3(C)[C@]2(C(=O)CO)O1 (stereo partly drawn) [Budesonide] | 87.6% |
| CC(C)n1nc(-c2ccc(NC(=O)Nc3cc(C(F)(F)F)ccc3F)cc2)c2c(N)ncnc21 | 8.47% |
